Data reported in PubChem BioAssay (EPA / NIEHS).
Where a structure was tested more than once in an assay, its records may differ in their call. Activity calls are given as the source filed them. How the source made its calls: active means hit-call score of the fitted dose curve at least 0.9, where 1 is the maximum; inactive means score below 0.9.

The compounds below were run on Macrophage colony-stimulating factor (MCSF), CSF1 (gene 1435) (assay: BSK_LPS_MCSF: BioMAP Diversity Plus: LPS Assay for Macrophage colony-stimulating factor (MCSF) Biomarker Activity (AID 2283083)). Settings: primary human HUVEC with PBMC; actives raise or lower the signal.
Procedure: BSK_LPS is a cell-based, multiplexed-readout assay that uses umbilical vein endothelium and peripheral blood mononuclear cells, a human vascular primary cell co-culture, with measurements taken at 24 hours after chemical dosing in a 96-well plate.BSK_LPS_MCSF is an assay component measured in the BSK_LPS assay. It measures M-CSF antibody related to regulation of gene expression using ELISA technology.Data from the assay component BSK_LPS_MCSF was analyzed into 1 assay endpoint. This assay endpoint, BSK_LPS_MCSF, was analyzed with bidirectional fitting relative to DMSO as the negative control and baseline of activity. Using a type of binding reporter, gain or loss-of-signal activity can be used to understand changes in the signaling as they relate to the gene CSF1. Furthermore, this assay endpoint can be referred to as a primary readout, because this assay has produced multiple assay endpoints where this one serves a signaling function. To generalize the intended target to other relatable targets, this assay endpoint is annotated to the cytokine intended target family, where the subfamily is colony stimulating factor.
The levels of cell surface (or secreted, indicated by the prefix "s") biomarker endpoints were measured by ELISA. Overt cytotoxicity to cells in confluent adherent cultures (all systems other than the BT system) was assessed by measuring total protein levels using sulforhodamine B (SRB) staining in parallel cultures at the time of biomarker measurements, indicated as SRB endpoints. For proliferation assays for adherent cell types, individual cell types are cultured at sub-confluence and relative cell numbers quantified by SRB staining at time points optimized for each system (48 h: 3C and CASM3C systems; 72 h: BT and HDF3CGF systems; 96 h: SAg system). SRB was performed by staining cells with 0.1% SRB after fixation with 10% TCA and reading wells at 560 nm.Viability and proliferation of PBMC (T cells) was quantified by Alamar Blue reduction for the SAg and BT systems. For PBMC viability (referred to as PBMC Cytotoxicity within the assay endpoint names), cells were plated (75,000/well in a 96-well plate) and then chemical samples added for 1 h before addition of activators, SEB and TSST-1 (20 ng/mL final concentration each). Cells were incubated for 90 h. Then, Alamar Blue (20 uL/well) (Invitrogen, Cat DAL1100) was added for 6 h, and the plates were read with a fluorescence microplate reader at 546/580 nm (excitation/emission). For PBMC proliferation, cells were plated and activated as above but incubated for only 16 h prior to addition of Alamar Blue. Plates were read after 6 h.

Structure (SMILES) | outcome | AC50
CC12CC1(C)C(=O)N(c1cc(Cl)cc(Cl)c1)C2=O (stereo not given) | inactive | 
O=C(OC1CCCCC1)c1ccccc1C(=O)OC1CCCCC1 |  | 14.6 µM (active)
O=c1[nH]c(=O)[nH]c(=O)[nH]1 | inactive | 
Nc1ncc([N+](=O)[O-])s1 | inactive | 
O=[N+]([O-])c1ccc(O)c([N+](=O)[O-])c1 | inactive | 
O=Cc1cccc(Oc2ccccc2)c1 | inactive | 
CCC(C)(C)c1ccc(O)c(C(C)(C)CC)c1 |  | 18.4 µM (active)
O=C(O)C(Cl)(Cl)Cl | inactive | 
BrCCBr | inactive | 
COc1cc(-c2ccc(N)c(OC)c2)ccc1N | inactive | 19.2 µM (active)
CN(C)N=O | inactive | 
CCOP(=S)(OCC)SCCS(=O)(=O)CC | inactive | 
CC(C)CCCCCCOC(=O)c1ccccc1C(=O)OCCCCCCC(C)C | inactive | 
Oc1cccc2cccnc12 | inactive | 
O=C(Nc1ccc2[nH]ccc2c1)c1cc2cc(F)ccc2n1Cc1cccc(F)c1 |  | 14 µM (active)
CC(=O)[O][Hg][c]1ccccc1 |  | 0.989 µM (active)
CC(C)(OO)c1ccccc1 | inactive | 
Nc1cccc2ccccc12 | inactive | 
O=C(O)CCC(F)(C(F)(F)F)C(F)(F)F | inactive | 

Structure (SMILES) | outcome | AC50
C=C(C)C(=O)[O][Sn]([CH2]CCC)([CH2]CCC)[CH2]CCC |  | 0.148 µM (active)
CCCCCCCCc1ccc(O)cc1 |  | 30.8 µM (active)
Oc1ccc(-c2ccccc2)cc1 | inactive | 
OCc1ccco1 | inactive | 
NC(=O)O | inactive | 
Oc1c(I)cc(I)cc1I |  | 31.1 µM (active)
CC(C)(C)CC(C)(C)c1ccc(O)cc1 |  | 9.26 µM (active)
ClC1(Cl)C2(Cl)C3(Cl)C4(Cl)C(Cl)(Cl)C5(Cl)C3(Cl)C1(Cl)C5(Cl)C24Cl (stereo not given) | inactive | 
ClC1=C(Cl)[C@]2(Cl)[C@H]3[C@H]([C@H]4C=C[C@H]3C4)[C@@]1(Cl)C2(Cl)Cl | inactive | 
Nc1ccc(-c2ccc(N)c(Cl)c2)cc1Cl | inactive | 
CCOC(=O)/C=C(C)/C=C/C[C@@H](C)CCCC(C)C |  | 15.5 µM (active)
COc1cc(OC)nc(NC(=O)NS(=O)(=O)c2ncccc2C(=O)N(C)C)n1 | inactive | 
COP(=S)(OC)Oc1ccc(S(=O)(=O)N(C)C)cc1 | inactive | 
CC(=O)OC(c1ccccc1)C(Cl)(Cl)Cl (stereo not given) | inactive | 
C=CC(=O)OCCCCCC(C)C | inactive | 
CCSC(C)CC1CC(=O)C(C(CC)=NOC/C=C/Cl)=C(O)C1 (stereo not given) | inactive | 
O=C(O)C(F)(F)C(F)(F)C(F)(F)C(F)(F)C(F)(F)C(F)(F)C(F)(F)C(F)(F)C(F)(F)C(F)(F)F | inactive | 31.4 µM (active)
COC(=O)c1sccc1S(=O)(=O)NC(=O)Nc1nc(C)nc(OC)n1 | inactive | 
CCOP(=S)(OCC)Oc1nc(Cl)c(Cl)cc1Cl |  | 20 µM (active)
